This note sets out measurements from PubChem BioAssay (NCATS).

The target of assay [1] is Estrogen receptor (Homo sapiens) (UniProt P03372). Kind of assay: qHTS assay for small molecule antagonists of estrogen receptor alpha signaling (AID 588513; active means well fitted curve in the direction sought with a large enough effect in the signal ratio, with a control signal flat, not every such curve was filed as active; inconclusive means small, poorly fitted or top-dose-only effect, or effect the other way, or a change in a side signal; inactive means no such curve, though single readings can be large or run the other way; the % refers to the signal ratio; further: potency means the concentration at half of the fitted maximal effect). The method, boiled down: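 Beta-lactamase reporter, antagonist mode, HEK 293 GripTite cells; 0.5nM E2 stimulus, 18 h, 37 C; CCF4 dye 2 h RT; fluorescence. IC50 and efficacy from Hill fits, normalized to E2 and DMSO.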

Assay [2] has the same target. Kind of assay: qHTS assay for small molecule agonists of estrogen receptor alpha signaling (AID 588514).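 Further: 0% = vehicle only and 100% = reference agonist; nearly all actives have a fitted effect of over 70% in size.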 Put shortly:
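EC50 and efficacy came from Hill fits of beta-lactamase reporter signal (CCF4 dye, 2 h at room temperature) scaled between DMSO and 20 nM 17-beta-estradiol. Agonist mode: HEK293 ER-alpha-UAS-bla cells in charcoal/dextran-stripped serum medium, 18 h compound exposure at 37 C.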

For assay [3], the target named is Peroxisome proliferator-activated receptor gamma (Homo sapiens) (UniProt P37231). Kind of assay: qHTS assay for small molecule agonists of peroxisome proliferator-activated receptor gamma signaling (AID 588536; active means well fitted curve in the direction sought with a large enough effect in the signal ratio, with a control signal flat, not every such curve was filed as active; inconclusive means small, poorly fitted or top-dose-only effect, or effect the other way, or a change in a side signal; inactive means no such curve, though single readings can be large or run the other way; the % refers to the signal ratio;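 further: 0% = DMSO basal wells and 100% = rosiglitazone at 2 µM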). The method, boiled down: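 This is an agonist-mode beta-lactamase reporter assay in HEK293 PPAR-gamma-UAS-bla cells with 1% charcoal/dextran FBS. Compound titrations ran 16 h at 37 C before CCF4 detection. EC50 and efficacy are Hill fits scaled to 2 uM rosiglitazone (100%) and DMSO basal.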

For assay [4] the target is unchanged. Kind of assay: qHTS assay for small molecule antagonists of peroxisome proliferator-activated receptor gamma signaling (AID 588537; active means well fitted inhibition curve with a large enough effect in the signal ratio, with a control signal flat, not every such curve was filed as active; inconclusive means small, poorly fitted or top-dose-only effect, or effect the other way, or a change in a side signal; the % refers to the signal ratio;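 further: reporter cells co-stimulated with 50 nM rosiglitazone agonist during compound treatment; % of control where 0% means no effect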). The method, boiled down: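 Compounds are tested as concentration series for inhibition of rosiglitazone-driven (50 nM) reporter expression in GeneBLAzer PPAR-gamma-UAS-bla HEK293 cells. After 16 h at 37 C, CCF4 substrate is added for 2 h at room temperature and blue/green fluorescence is measured.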

Assay [5] has as its target Vitamin D3 receptor (Homo sapiens) (UniProt P11473). Kind of assay: qHTS assay for small molecule antagonists of vitamin D receptor signaling (AID 588541).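 Further: receptor activated by calcitriol during compound treatment; series mostly up to about 77 µM; on the % scale 0 is the no-effect control and ±100 the full control effect.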 The method, boiled down:
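VDR-UAS-bla HEK293T cells (2000/well, 2% charcoal-stripped FBS) were treated with titrated compounds plus 1-alpha,25-dihydroxyvitamin D3 (50 nM or 3 nM final) for 16 h at 37 C. CCF4 beta-lactamase fluorescence was read; Hill fits gave IC50.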

The target is the same in assay [6]. Nature of the assay: qHTS assay for small molecule agonists of vitamin D receptor signaling (AID 588543).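 Further: 0% = DMSO basal and 100% = reference agonist control.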 Put shortly: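 β-lactamase reporter, VDR-UAS-bla HEK293T, agonist mode. Cells plated 5 h at 37 °C, compound titration 16 h at 37 °C, CCF4 dye 2 h RT, ratio 460/530 nm. Hill fit → EC50, efficacy vs 50 nM 1α,25-(OH)2D3.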
Assay [7] addresses Retinoic acid receptor RXR-alpha (Homo sapiens) (UniProt P19793). Nature of the assay: qHTS assay for small molecule agonists of retinoid X receptor alpha signaling (AID 588544).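 Further: 0% = DMSO basal wells and 100% = reference agonist.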
Assay [8] deals with Thyroid hormone receptor beta (Homo sapiens) (UniProt P10828). Kind of assay: qHTS assay for small molecule agonists of thyroid hormone receptor beta signaling (AID 588545). Put shortly:
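In this cell-based screen, titrated compounds act on HEK 293 cells held in medium with 2% charcoal/dextran FBS, NEAA and pyruvate for 18 hrs at 37 C. Responses are expressed relative to T3 (10 nM) as 100% and basal DMSO as 0%.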

The target is the same in assay [9]. Kind of assay: qHTS assay for small molecule antagonists of thyroid hormone receptor beta signaling (AID 588547; active means well fitted inhibition curve with a large enough effect in the signal ratio, with a control signal flat, not every such curve was filed as active; inconclusive means small, poorly fitted or top-dose-only effect, or effect the other way, or a change in a side signal; the % refers to the signal ratio;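 further: cells stimulated with 0.4 nM T3 agonist during compound exposure; series mostly up to about 77 µM; on the % scale 0 is the no-effect control and ±100 the full control effect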). As to conditions: TR-UAS-bla HEK293, beta-lactamase ratio, antagonist mode, 18 h. The method, boiled down: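 TR-UAS-bla GripTite HEK293 cells in 2% charcoal/dextran FBS medium were preincubated 4 h at 37 C, given compound (0.59 nM to 92 uM) plus 0.4 nM T3 (final) for 18 h, then CCF4 for 2 h at RT; Hill fit gave IC50.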

Assay [10] in a line: qHTS assay for small molecule activators of the p53 signaling pathway (AID 651743; active means well fitted activation curve with a large enough effect in the signal ratio, not every such curve was filed as active; inconclusive means small, poorly fitted or top-dose-only effect, or a change in a side signal; the % refers to the signal ratio; further: potency means the concentration at half of the fitted maximal effect; on activation: series mostly up to about 92 µM; % of control where 0% means no effect). As to conditions: HCT-116 p53RE-bla, beta-lactamase FRET ratio, 16 h; activation: stronger effect = higher value. Put shortly: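 Agonist-mode quantitative HTS in HCT-116 cells carrying a p53-response-element beta-lactamase reporter; 16 h compound treatment at 37 C, then FRET substrate loading for 2 h at room temperature and fluorescence read.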

The nature of assay [11]: qHTS assay for environmental chemicals that activate the Aryl hydrocarbon Receptor (AhR) signaling pathway (AID 651777; active means well fitted curve in the direction sought with a large enough effect; inconclusive means small, poorly fitted or top-dose-only effect, or another doubt; inactive means no such curve, though single readings can be large; an effect the other way counts as inactive or inconclusive; further: % of control where 0% means no effect; nearly all actives have a fitted effect of over 15% in size). The following applies: 1A2-DRE human hepatoma cells, luciferase, 24 h; activation: stronger effect = higher value. The method, boiled down: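 Quantitative HTS in stably transfected human liver-derived cells whose luciferase gene sits downstream of the CYP1A2 promoter and dioxin response element. After 24 hr exposure at 37 C, One-Glo luminescence was measured.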

In assay [12] the target is Peroxisome proliferator-activated receptor alpha (Homo sapiens) (UniProt Q07869). Kind of assay: qHTS assay for small molecule agonists of the peroxisome proliferator-activated receptor alpha (PPARalpha) signaling pathway (AID 651778; active means well fitted curve in the direction sought with a large enough effect; inconclusive means small, poorly fitted or top-dose-only effect, or another doubt; inactive means no such curve, though single readings can be large; an effect the other way counts as inactive or inconclusive; further: % of control where 0% means no effect). The following applies: PathHunter PPARalpha complementation, chemiluminescence, 6 h; max response: stronger effect = higher value. The method, boiled down:
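Cells plated at 2,000/well and held overnight at 37 C, 5% CO2, then compound added by pin tool for 6 hr; after PathHunter detection reagent and 60 min at room temperature, chemiluminescence from enzyme complementation was read.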

A short description of assay [13]: qHTS assay for small molecule agonists of the antioxidant response element (ARE) signaling pathway measured by Nrf2-dependant transcriptional activity (AID 720636; active means well fitted curve in the direction sought with a large enough effect in the repeat runs; inconclusive means weak or mixed curves; inactive means no such curve, though single readings can be large; an effect the other way counts as inactive or inconclusive; further: % of control where 0% means no effect). The method, boiled down: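 Quantitative HTS format in HepG2 cells stably expressing an ARE-luciferase reporter; 16 hr compound treatment at 37 C, luciferase signal detected with ONE-Glo.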
Assay [14] can be described thus: qHTS assay for small molecule agonists of the antioxidant response element (ARE) signaling pathway measured by Nrf2-dependant transcriptional activity - cell viability counter screen (AID 720653; active means well fitted curve in the direction sought with a large enough effect in the repeat runs; inconclusive means weak or mixed curves; inactive means no such curve, though single readings can be large; an effect the other way counts as inactive or inconclusive; further: potency means the concentration at half of the fitted maximal effect; on max response: on the % scale 0 is the no-effect control and ±100 the full control effect). As to conditions: ARE-bla HepG2 viability, CellTiter-Glo ATP luminescence, 16 h; max response: stronger effect = lower value. Put shortly: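 ARE-bla HepG2 cells (2,000/well) rested 5 hrs at 37C/5% CO2, then exposed to compounds in DMSO for 16 hrs. Viability was read in the same wells as intracellular ATP by luminescence, 30 min at room temperature after reagent addition.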

Assay [15] can be described thus: qHTS assay for cell viability of HEK293 cells (AID 743288; active means well fitted curve in the direction sought with a large enough effect; inconclusive means small, poorly fitted or top-dose-only effect, or another doubt; inactive means no such curve, though single readings can be large; an effect the other way counts as inactive or inconclusive; further: nearly all actives have a fitted effect of over 50% in size; further: potency means the concentration at half of the fitted maximal effect). The following applies: ATP luminescence (CellTiter-Glo), 18 h; max response: stronger effect = lower value. Put shortly: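 ATP luminescence (CellTiter-Glo) reports metabolically competent cell number after parental HEK293 cells, 2,000/well, were treated with DMSO-dissolved compounds for 18 h at 37 C; reagent incubation 30 min, room temperature.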

The nature of assay [16]: qHTS assay for cell viability of the p53RE-bla HCT-116 cell line (AID 743292; active means well fitted curve in the direction sought with a large enough effect; inconclusive means small, poorly fitted or top-dose-only effect, or another doubt; inactive means no such curve, though single readings can be large; an effect the other way counts as inactive or inconclusive; further: nearly all actives have a fitted effect of over 55% in size; further: potency means the concentration at half of the fitted maximal effect). Put shortly:
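Viability of compound-treated p53RE-bla HCT-116 cells is taken from ATP-dependent luciferase luminescence. Treatment lasts 16 h at 37 C after a 5 h settling period; detection follows 30 min at room temperature.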

Assay [17] has as its target Nuclear receptor subfamily 1 group I member 2 (Rattus norvegicus) (UniProt Q9R1A7). Kind of assay: qHTS assay for small molecule activators of the rat pregnane X receptor (rPXR) signaling pathway (AID 651751; call rule not given here; further: 0% is about no effect). The following applies: rPXR reporter cells, luciferase (One-Glo), 24 h.
For assay [18], the target named is Peroxisome proliferator-activated receptor delta (Homo sapiens) (UniProt Q03181). Kind of assay: qHTS assay for small molecule agonists of peroxisome proliferator-activated receptor delta signaling (AID 588534).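 Further: 0% = DMSO basal wells and 100% = positive control agonist at 10 µM.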 Put shortly:
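Agonist-mode beta-lactamase reporter readout (CCF4 dye, 2 h at RT) after 18 h at 37 °C exposure to a titration; Hill-equation fitting gave EC50 and maximal response.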

The nature of assay [19]: qHTS assay for small molecule antagonists of retinoid X receptor alpha signaling (AID 588546; active means well fitted inhibition curve with a large enough effect in the signal ratio, with a control signal flat, not every such curve was filed as active; inconclusive means small, poorly fitted or top-dose-only effect, or effect the other way, or a change in a side signal; inactive means no such curve, though single readings can be large or run the other way; the % refers to the signal ratio;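 further: cells stimulated with 9-cis-retinoic acid as agonist; on the % scale 0 is the no-effect control and ±100 the full control effect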). As to conditions: HEK293T RXRa-UAS-bla, beta-lactamase ratio, antagonist mode; measured here: W530 green channel, cytotoxicity proxy. Put shortly:
(§1)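 Beta-lactamase reporter inhibition, read as CCF4 fluorescence ratio (ex 405, em 460/530 nm) after 2 h at RT. HEK293T UAS-bla cells, 2500/well, were stimulated with 9-cis-RA at 500 or 100 nM final alongside test compound for 18 h at 37 C.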

Assay [20] addresses Retinoic acid receptor RXR-alpha (Homo sapiens) (UniProt P19793). The assay is described as above. The following applies: HEK293T RXRa-UAS-bla, beta-lactamase ratio, antagonist mode. The method, boiled down: as §1

“And” between values parts separate entries of the source, which are not always exact repeats. Equal values may be shown once. The source made the active and inactive calls. Unless noted, the call rests on the fitted dose curve.

Peroxisome proliferator-activated receptor gamma (Homo sapiens), sequence (P37231 whole entry, looked up): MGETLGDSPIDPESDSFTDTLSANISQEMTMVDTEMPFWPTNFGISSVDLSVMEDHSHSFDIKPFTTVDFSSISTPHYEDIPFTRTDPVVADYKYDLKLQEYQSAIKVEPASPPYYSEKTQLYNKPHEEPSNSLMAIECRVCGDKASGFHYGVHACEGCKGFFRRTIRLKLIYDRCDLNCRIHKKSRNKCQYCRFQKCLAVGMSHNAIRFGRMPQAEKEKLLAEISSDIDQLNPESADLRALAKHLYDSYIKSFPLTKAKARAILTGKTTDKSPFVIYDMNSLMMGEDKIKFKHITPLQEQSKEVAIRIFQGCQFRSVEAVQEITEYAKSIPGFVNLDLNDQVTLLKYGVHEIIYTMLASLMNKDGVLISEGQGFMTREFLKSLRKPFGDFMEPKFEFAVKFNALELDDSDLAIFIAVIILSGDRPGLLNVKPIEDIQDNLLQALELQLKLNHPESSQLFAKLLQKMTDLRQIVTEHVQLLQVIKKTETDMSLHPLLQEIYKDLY
Peroxisome proliferator-activated receptor delta (Homo sapiens), sequence (Q03181 whole entry, looked up): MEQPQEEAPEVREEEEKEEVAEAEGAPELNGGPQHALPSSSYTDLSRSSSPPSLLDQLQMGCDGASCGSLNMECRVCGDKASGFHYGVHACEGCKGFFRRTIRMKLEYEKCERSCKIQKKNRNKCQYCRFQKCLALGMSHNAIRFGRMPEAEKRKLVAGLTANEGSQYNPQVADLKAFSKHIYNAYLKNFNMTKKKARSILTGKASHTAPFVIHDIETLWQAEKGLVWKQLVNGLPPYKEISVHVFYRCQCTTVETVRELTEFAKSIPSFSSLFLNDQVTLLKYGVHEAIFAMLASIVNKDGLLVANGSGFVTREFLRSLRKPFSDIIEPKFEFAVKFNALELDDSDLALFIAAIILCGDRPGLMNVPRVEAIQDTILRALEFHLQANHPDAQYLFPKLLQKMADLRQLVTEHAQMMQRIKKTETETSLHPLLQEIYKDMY
Thyroid hormone receptor beta (Homo sapiens), sequence (P10828 whole entry, looked up): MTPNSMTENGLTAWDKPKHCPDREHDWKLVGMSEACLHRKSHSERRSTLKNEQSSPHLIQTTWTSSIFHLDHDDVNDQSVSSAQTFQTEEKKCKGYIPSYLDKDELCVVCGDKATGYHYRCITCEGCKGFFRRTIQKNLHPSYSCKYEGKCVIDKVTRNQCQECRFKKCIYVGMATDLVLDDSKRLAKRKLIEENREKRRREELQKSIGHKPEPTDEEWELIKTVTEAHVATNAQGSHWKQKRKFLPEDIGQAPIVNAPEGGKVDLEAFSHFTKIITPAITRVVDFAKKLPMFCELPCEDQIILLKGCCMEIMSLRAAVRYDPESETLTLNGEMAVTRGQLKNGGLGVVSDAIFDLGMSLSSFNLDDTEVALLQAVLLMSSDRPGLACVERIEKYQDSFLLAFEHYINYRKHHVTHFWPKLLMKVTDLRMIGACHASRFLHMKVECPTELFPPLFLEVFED
Estrogen receptor (Homo sapiens), sequence (P03372 whole entry, looked up): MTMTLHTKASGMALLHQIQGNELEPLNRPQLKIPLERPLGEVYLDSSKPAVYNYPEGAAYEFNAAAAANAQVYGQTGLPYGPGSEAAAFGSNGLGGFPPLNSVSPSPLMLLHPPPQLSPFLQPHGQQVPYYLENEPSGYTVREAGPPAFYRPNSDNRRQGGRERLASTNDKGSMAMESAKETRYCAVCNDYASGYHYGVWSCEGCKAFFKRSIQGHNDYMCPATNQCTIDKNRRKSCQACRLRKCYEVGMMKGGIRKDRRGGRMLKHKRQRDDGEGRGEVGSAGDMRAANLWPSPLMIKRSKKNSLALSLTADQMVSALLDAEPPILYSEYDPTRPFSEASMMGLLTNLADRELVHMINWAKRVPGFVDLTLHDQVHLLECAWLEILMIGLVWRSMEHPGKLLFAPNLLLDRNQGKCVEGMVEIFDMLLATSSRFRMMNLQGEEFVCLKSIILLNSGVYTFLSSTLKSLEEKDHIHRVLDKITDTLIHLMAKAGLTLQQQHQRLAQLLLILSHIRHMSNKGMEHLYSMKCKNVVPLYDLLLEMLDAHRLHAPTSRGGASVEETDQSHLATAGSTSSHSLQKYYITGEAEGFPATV
Peroxisome proliferator-activated receptor alpha (Homo sapiens), sequence (Q07869 whole entry, looked up): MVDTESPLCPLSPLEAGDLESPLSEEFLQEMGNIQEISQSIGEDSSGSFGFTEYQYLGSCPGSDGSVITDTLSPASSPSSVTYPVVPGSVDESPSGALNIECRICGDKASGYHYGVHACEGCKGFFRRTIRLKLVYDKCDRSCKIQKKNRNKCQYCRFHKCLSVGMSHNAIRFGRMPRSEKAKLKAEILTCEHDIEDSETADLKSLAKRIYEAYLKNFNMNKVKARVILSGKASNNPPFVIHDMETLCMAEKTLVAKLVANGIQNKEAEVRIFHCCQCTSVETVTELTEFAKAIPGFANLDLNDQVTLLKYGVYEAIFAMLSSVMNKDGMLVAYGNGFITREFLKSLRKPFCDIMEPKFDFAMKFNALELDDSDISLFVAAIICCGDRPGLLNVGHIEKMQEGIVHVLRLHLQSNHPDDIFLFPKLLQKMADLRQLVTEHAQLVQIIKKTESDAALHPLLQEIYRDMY
Vitamin D3 receptor (Homo sapiens), sequence (P11473 whole entry, looked up): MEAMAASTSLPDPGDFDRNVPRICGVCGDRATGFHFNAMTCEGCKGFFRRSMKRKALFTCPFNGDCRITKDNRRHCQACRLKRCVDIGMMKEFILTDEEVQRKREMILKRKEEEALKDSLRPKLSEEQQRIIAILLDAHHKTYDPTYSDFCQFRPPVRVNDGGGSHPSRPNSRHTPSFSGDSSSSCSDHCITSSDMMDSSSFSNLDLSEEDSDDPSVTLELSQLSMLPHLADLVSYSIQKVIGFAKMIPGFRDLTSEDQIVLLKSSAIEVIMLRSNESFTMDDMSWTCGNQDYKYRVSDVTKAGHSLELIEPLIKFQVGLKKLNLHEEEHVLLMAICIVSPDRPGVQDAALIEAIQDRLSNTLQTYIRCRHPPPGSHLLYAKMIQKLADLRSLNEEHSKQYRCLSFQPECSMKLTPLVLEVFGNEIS
Retinoic acid receptor RXR-alpha (Homo sapiens), sequence (P19793 whole entry, looked up): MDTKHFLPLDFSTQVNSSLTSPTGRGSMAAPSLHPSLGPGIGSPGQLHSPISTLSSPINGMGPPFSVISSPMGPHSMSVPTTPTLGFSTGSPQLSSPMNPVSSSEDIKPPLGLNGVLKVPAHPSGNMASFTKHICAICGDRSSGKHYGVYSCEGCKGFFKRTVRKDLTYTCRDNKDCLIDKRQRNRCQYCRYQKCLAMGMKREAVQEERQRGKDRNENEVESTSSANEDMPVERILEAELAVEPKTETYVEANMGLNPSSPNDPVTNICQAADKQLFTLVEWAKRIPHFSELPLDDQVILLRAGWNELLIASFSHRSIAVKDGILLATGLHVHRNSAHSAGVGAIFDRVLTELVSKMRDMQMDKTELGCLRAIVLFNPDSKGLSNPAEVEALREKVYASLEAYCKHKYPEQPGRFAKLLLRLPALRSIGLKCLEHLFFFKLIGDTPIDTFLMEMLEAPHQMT
Nuclear receptor subfamily 1 group I member 2 (Rattus norvegicus), sequence (Q9R1A7 whole entry, looked up): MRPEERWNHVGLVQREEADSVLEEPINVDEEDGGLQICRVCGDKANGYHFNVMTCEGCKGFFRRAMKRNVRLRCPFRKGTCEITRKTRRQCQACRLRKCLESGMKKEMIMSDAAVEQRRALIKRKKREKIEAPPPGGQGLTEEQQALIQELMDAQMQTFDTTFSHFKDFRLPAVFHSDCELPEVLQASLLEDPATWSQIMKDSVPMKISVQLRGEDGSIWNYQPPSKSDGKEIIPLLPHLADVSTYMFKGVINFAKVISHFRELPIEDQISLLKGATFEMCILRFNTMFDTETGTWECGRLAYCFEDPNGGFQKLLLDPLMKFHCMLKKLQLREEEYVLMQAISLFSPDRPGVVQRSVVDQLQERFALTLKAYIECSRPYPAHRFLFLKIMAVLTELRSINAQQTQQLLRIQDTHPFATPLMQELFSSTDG

On to `COc1cc(Cl)c(OC)cc1Cl`, for which the Potency result in assay [1], in assay [2], in assay [3], in assay [4], in [5] and in assay [7] was “inactive” in each case. The Potency result in [8], in assay [13] and in assay [16] was “inactive” each time. Besides, the molecule was called inactive in [6]. Also, the activity change % (negative = inhibition) in [9] was 4.96% (inactive). For the same molecule, the activation is -1% (inactive) in [10] and -2.48% (inactive) in assay [11]. Besides, the max response is -0.244% (inactive) in assay [12], -1.62% (inactive) in assay [14], -14.2% (inactive) in [15] and 1.36% (inactive) in assay [17].
Take `COP(=O)(OC)O/C(C)=C/C(=O)N(C)C`: the Potency entry in assay [1], in [2], in [3], in [5], in [7] and in assay [13] was “inactive” each time. For the same molecule, the Potency entry in assay [16] is “inactive”. Besides, in [18], the molecule was called inactive. Besides, the max response in assay [19] was 0.42%; in assay [20], -0.431% (inactive); in assay [12], -1.78% (inactive); in [14], 15.8% (inactive); in assay [15], 2.37% (inactive); in assay [17], 1.37% (inactive). Also, the results for the activation in [10] and in [11] were -0.0413% (inactive) and 1.01% (inactive), respectively.
With `CCOP(=S)(OCC)SCC(=O)NC(C)C`, the Potency entry in assay [1], in assay [3], in assay [4], in [5], in [7] and in [8] was “inactive” throughout. Further, the Potency result in assay [13] and in [16] was “inactive” each time. The molecule was called inactive in [18] and in [6]. In addition, the max response in assay [19] is -8.13%; in [20], -1.4% (inactive); in assay [12] it was -4.11% (inactive); in [14], 2% (inactive); in assay [15], -3.84% (inactive). In addition, the activation in assay [10] is -0.0599% (inactive); in assay [11] it was 0.496% (inactive).
Turning to `CCOP(=S)(OCC)Oc1ncn(-c2ccccc2)n1`, the Potency result in assay [1], in [3], in [5], in assay [7], in [8] and in assay [13] was “inactive” in each case. The result in assay [18] and in assay [6] was inactive. Also, the max response in assay [19] is -1.85%; in [12] it was -2.29% (inactive); in assay [14], -3.44% (inactive); in [15], -0.263% (inactive). Also, the activity change % (negative = inhibition) in assay [9] was 4.61% (inactive).
With `CCCCC(C#N)(Cn1cncn1)c1ccc(Cl)cc1` (stereo not given), the Potency entry in assay [1], in assay [2], in [3], in assay [7], in assay [8] and in [13] was “inactive” each time. The Potency result in [16] was “inactive”. In addition, the call in assay [18] was inactive. Besides, the max response in assay [19] is 7.2% and 4.81%; in [20], 3.27% (inactive) and 4.81% (inactive); in assay [12], -2.63% (inactive) and 1.11% (inactive); in [14], 0.943% (inactive) and -1.27% (inactive); in assay [15], -11.8% (inactive) and -12.8% (inactive). The activity change % (negative = inhibition) in assay [9] is 6.16% (inactive) and 3.62% (inactive). For the same molecule, the activation in assay [10] was -3.98% (inactive); in assay [11], -0.211% (inactive).
With `CC1(C)CN=C(NN=C(/C=C/c2ccc(C(F)(F)F)cc2)/C=C/c2ccc(C(F)(F)F)cc2)NC1`, the Potency is 14.1 µM [inhibitor] (active) in assay [1], 25.1 µM (active) in assay [14], 44.7 µM (active) in [15] and 50.1 µM (active) in assay [16]. For the same molecule, the activation in [11] is -13.3% (inactive). Further, the max response in assay [12] is -2.05% (inactive). The Potency result in assay [13] is “inactive”.
As to `c1cc(OCC2CO2)cc(OCC2CO2)c1` (stereo not given), the Potency in [1] was 31.6 µM [inconclusive] (active); in [10] it was 25.1 µM (active). Besides, in [18], the result was inactive. In addition, the Potency entry in [3], in [4] and in assay [13] was “inactive” throughout. The max response in assay [19] was 6.7%; in [20], 5.23% (inactive). Moreover, the activity change % (negative = inhibition) in assay [9] is 15% (inactive).
